Screens deposited in PubChem BioAssay by National Center for Advancing Translational Sciences (NCATS).
TGFb SMAD3 inh – qHTS for Inhibitors of TGF-b; AID 588855, 2011; HepG2 CAGA-GFP TGF-b/SMAD3 reporter, GFP fluorescence, 18 h; TGF-beta stimulated, 500 pg/mL final; 410,000 tested, 1.2% active; Potency, µM (top dose mostly 46.1 µM), usual class: inhibitors; note: nearly all actives have a fitted effect of over 65% in size
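TGF-beta reporter screen: HEPG2 CAGA-GFP, 1% FBS, 500 pg/mL TGF-beta final, 18 h; per-cell GFP summed per well; curves fitted and categorized by class.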
HepG2 tox-1 – qHTS for Inhibitors of TGF-b: Cytotox Counterscreen | HepG2 CAGA-GFP viability, ATP luminescence, 18 h | Potency, µM (doses to about 46.1 µM), actives largely listed as cytotoxic | 410,000 tested, 0.76% active
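HepG2 CAGA-GFP cells (1000/well, DMEM with 1% FBS) received compound, then TGF-beta at 500 pg/mL final, and were incubated 18 hours at 37 degrees C. Viability was read by CellTiter-Glo luminescence. Media-only wells were set as complete cell-killing and DMSO as no toxicity.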
HTT ATP protect – qHTS Multiplex Assay to Identify Dual Action Probes in a Cell Model of Huntington: Cytoprotection (ATP); PC12 HTT-Q103 induced, cytoprotection, ATP luminescence, 40 h; Potency, µM (titrated, usually from 56.4 µM), most hits filed as activators; 230,000 tested, 0.14% active; AID 1471, 2008; note: nearly all actives have a fitted effect of over 45% in size
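Cells were plated at 1500 per well in phenol red-free DMEM with 5% equine and 5% calf serum. Tebufenozide (100 nM final) and compounds were added, then ATPlite reagent, and luminescence was read.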
S2 tox – Viability Counterscreen for Primary qHTS for Inhibitors of ATXN expression; S2 cells (HEK-293 line with an ATXN2-luciferase reporter) viability, CellTiter-Fluor protease fluorescence, 24 h; Potency, µM (titrated, usually from 56.7 µM), hits mostly cytotoxic; 400,000 tested, 0.49% active; note: nearly all actives have a fitted effect of over 40% in size
HTT aggregate – qHTS Multiplex Assay to Identify Dual Action Probes in a Cell Model of Huntington: Aggregate Formation (GFP) | Potency, µM (highest dose often 46.1 µM), most hits filed as inhibitors | PC12 HttQ103-GFP aggregates, Acumen cytometry, 40 h | AID 1688, 2009 | 220,000 tested, 1.1% active; note: nearly all actives have a fitted effect of over 60% in size
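Steps: seed 1500 PC12 HTTQ103-GFP cells/well; add tebufenozide, 100 nM final; add compound titration; add ATPLite reagent; quantify GFP aggregates by laser scanning cytometry.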
ATXN2 expr inh – Primary qHTS for Inhibitors of ATXN expression. HEK-293 ATXN2-luciferase reporter, luminescence, 24 h. Potency, µM (doses to about 57 µM), actives largely listed as inhibitors. 360,000 tested, 0.72% active. AID 1745845, 2022; note: nearly all actives have a fitted effect of over 55% in size
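ATXN2-luciferase reporter cells (luciferase flanked by upstream and downstream ATXN2 gene portions) were treated 24 h at 37 °C with compounds at up to 57 uM. SteadyGlo luminescence gave expression; GF-AFC fluorescence gave viability.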
TGFb confirm – qHTS for Inhibitors of TGF-b: Confirmation of Cherry Picks; 1,600 tested, 63% active; Potency, µM (series often up to 46.1 µM), most hits filed as inhibitors; HepG2 CAGA-GFP TGF-b reporter, GFP fluorescence, 18 h; cells stimulated with TGF-beta, 500 pg/mL; AID 720534, 2013; shares compounds with TGFb SMAD3 inh; note: nearly all actives have a fitted effect of over 65% in size
HepG2 tox-2 – qHTS for Inhibitors of TGF-b: Cytotox Counterscreen for Cherry Picks; shares compounds with TGFb SMAD3 inh; HepG2 CAGA-GFP viability, ATP luminescence, 18 h; cells stimulated with TGF-beta, 500 pg/mL; Potency, µM (series often up to 46.1 µM), hits mostly inhibitors; 1,600 tested, 27% active; AID 720535, 2013; note: nearly all actives have a fitted effect of over 70% in size
TGFb CCL64 inh – qHTS for Inhibitors of TGF-b: CCL64 Cells Orthogonal Assay for Cherry Picks; shares compounds with TGFb SMAD3 inh; CCL64 CAGA-GFP reporter, TGF-b stimulated, GFP fluorescence, 18 h; Potency, µM (top dose mostly 46.1 µM), most hits filed as inhibitors; 1,600 tested, 41% active; AID 720536, 2013; note: nearly all actives have a fitted effect of over 65% in size
COP TGFb inh – qHTS for Inhibitors of TGF-b: Hit Validation in HepG2 Cells using COP promoter. shares compounds with TGFb SMAD3 inh. HepG2 COP-GFP TGF-b reporter, GFP fluorescence, 18 h; cells stimulated by added recombinant TGF-beta. Potency, µM (titrated, usually from 46.1 µM), most hits filed as inhibitors. 1,600 tested, 3% active; note: nearly all actives have a fitted effect of over 70% in size
Hits are given with their value; - = inactive; ? = inconclusive; . = not tested or not shown; [ ] = remark or other dose. Hits are enriched below; roughly 2.8% of the tested compounds scored in any of these assays. Calls come from the whole dose curve; as a rule, active = well fitted curve in the direction sought with a large enough effect; inconclusive = small, poorly fitted or top-dose-only effect, or another doubt; inactive = no such curve, though single readings can be large; an effect the other way counts as inactive or inconclusive.

SMILES	TGFb SMAD3 inh	HepG2 tox-1	HTT ATP protect	S2 tox	HTT aggregate	ATXN2 expr inh	TGFb confirm	HepG2 tox-2	TGFb CCL64 inh	COP TGFb inh
OCCN(CCCn1c(C(F)(F)F)nc2ccccc21)c1nc(CN2CCCCC2)cs1	-	-	.	-	.	-	.	.	.	.
COC(=O)c1ccc(/C=C2/SC(=S)N(CCCC(=O)Nc3ccccn3)C2=O)cc1	-	-	-[0.074 µM]	-	?	?	.	.	.	.
COc1cccc2c1C(=O)c1c(O)c3c(c(O)c1C2=O)C[C@@](O)(C(=O)CO)C[C@@H]3OC1CC(N)C(O)C(C)O1 (stereo partly specified)	5.6µM	-	-	12µM	2.5µM	?	2.6µM	1.3µM	3.3µM	-
O[C@@H](COc1ccc(Cl)cc1Cl)CN1CCCC1	.	.	-[10 µM]	.	.	.	.	.	.	.
c1ccc(Cn2nnnc2C(c2ccccc2)N2CCN(Cc3ccncc3)CC2)cc1 (stereo unspecified)	-	-	.	.	.	.	.	.	.	.
Cc1ccc(NC(=O)C(C)c2ccc(-c3ccccc3)c(F)c2)cc1 (stereo unspecified)	10µM	-	-	-	?	-	-	-	-	-
Cc1ccc(S(=O)(=O)Nc2ccccc2C(=O)Nc2nc(-c3ccc(F)cc3)cs2)cc1	5.6µM	-	-[0.074 µM]	?	-	?	5.2µM	5.8µM	5.2µM	-
C=C1C=C(C(F)F)n2ncc(C(=O)NCc3ccccc3OC)c2N1	-	-	.	.	.	.	.	.	.	.
CCOC(=O)c1sc2nc(NC(=O)C3CC3)sc2c1C	-	-	-	-	-	-	.	.	.	.
CCOc1ccccc1-n1c(CNc2ccc(F)cc2)nnc1SCC(=O)NCc1ccco1	8.91µM	-	-[10 µM]	?	-	-	?	-	-	-
C[C@H](c1ccccc1)N1C(=O)[C@H]2[C@@H]3[C@H](O)[C@H](O)CC(=O)[C@H]3CC[C@H]2C1=O	.	.	-[10 µM]	.	.	.	.	.	.	.
COc1cccc2c1C(=O)c1c(O)c3c(c(O)c1C2=O)CC(O)(C(C)=O)CC3OC1CC(N(C)C)C(O)C(C)O1 (stereo unspecified)	0.79µM	-	.	?	.	?	0.26µM	0.33µM	1µM	?
COc1cccc(-c2nc(N3CCN(c4ccccc4)CC3)c3ccccc3n2)c1O	-	-	-	-	-	-	.	.	.	.
Cc1ccnc2c1ccc1ccccc12	-	-	.	-	.	-	.	.	.	.
O=C(Nc1cc(S(=O)(=O)N2CCCCC2)ccc1O)c1ccccc1NS(=O)(=O)c1ccc(F)cc1	18µM	-	-[0.074 µM]	-	-	?	16µM	?	?	-
